Source: the supplement of paper PMC11732987, “Enantioselective OTUD7B fragment discovery through chemoproteomics screening and high-throughput optimisation” (Communications Chemistry, 2025)

How the values were obtained:
Test in all cases: log2 ratio of Biotin-Ahx-Ub-VS probe labelling (fragment/DMSO); higher = less target engagement (more negative = stronger competition), active = hit call of the paper (q ≤ 0.05, log2 ratio ≤ -1)
Settings in all cases: compound concentration: 200 uM; treatment time: 3 h
[1] = target: USP34 (UniProt Q70CQ2)
Sequence of USP34 (Q70CQ2 whole entry, the tested form may be a part): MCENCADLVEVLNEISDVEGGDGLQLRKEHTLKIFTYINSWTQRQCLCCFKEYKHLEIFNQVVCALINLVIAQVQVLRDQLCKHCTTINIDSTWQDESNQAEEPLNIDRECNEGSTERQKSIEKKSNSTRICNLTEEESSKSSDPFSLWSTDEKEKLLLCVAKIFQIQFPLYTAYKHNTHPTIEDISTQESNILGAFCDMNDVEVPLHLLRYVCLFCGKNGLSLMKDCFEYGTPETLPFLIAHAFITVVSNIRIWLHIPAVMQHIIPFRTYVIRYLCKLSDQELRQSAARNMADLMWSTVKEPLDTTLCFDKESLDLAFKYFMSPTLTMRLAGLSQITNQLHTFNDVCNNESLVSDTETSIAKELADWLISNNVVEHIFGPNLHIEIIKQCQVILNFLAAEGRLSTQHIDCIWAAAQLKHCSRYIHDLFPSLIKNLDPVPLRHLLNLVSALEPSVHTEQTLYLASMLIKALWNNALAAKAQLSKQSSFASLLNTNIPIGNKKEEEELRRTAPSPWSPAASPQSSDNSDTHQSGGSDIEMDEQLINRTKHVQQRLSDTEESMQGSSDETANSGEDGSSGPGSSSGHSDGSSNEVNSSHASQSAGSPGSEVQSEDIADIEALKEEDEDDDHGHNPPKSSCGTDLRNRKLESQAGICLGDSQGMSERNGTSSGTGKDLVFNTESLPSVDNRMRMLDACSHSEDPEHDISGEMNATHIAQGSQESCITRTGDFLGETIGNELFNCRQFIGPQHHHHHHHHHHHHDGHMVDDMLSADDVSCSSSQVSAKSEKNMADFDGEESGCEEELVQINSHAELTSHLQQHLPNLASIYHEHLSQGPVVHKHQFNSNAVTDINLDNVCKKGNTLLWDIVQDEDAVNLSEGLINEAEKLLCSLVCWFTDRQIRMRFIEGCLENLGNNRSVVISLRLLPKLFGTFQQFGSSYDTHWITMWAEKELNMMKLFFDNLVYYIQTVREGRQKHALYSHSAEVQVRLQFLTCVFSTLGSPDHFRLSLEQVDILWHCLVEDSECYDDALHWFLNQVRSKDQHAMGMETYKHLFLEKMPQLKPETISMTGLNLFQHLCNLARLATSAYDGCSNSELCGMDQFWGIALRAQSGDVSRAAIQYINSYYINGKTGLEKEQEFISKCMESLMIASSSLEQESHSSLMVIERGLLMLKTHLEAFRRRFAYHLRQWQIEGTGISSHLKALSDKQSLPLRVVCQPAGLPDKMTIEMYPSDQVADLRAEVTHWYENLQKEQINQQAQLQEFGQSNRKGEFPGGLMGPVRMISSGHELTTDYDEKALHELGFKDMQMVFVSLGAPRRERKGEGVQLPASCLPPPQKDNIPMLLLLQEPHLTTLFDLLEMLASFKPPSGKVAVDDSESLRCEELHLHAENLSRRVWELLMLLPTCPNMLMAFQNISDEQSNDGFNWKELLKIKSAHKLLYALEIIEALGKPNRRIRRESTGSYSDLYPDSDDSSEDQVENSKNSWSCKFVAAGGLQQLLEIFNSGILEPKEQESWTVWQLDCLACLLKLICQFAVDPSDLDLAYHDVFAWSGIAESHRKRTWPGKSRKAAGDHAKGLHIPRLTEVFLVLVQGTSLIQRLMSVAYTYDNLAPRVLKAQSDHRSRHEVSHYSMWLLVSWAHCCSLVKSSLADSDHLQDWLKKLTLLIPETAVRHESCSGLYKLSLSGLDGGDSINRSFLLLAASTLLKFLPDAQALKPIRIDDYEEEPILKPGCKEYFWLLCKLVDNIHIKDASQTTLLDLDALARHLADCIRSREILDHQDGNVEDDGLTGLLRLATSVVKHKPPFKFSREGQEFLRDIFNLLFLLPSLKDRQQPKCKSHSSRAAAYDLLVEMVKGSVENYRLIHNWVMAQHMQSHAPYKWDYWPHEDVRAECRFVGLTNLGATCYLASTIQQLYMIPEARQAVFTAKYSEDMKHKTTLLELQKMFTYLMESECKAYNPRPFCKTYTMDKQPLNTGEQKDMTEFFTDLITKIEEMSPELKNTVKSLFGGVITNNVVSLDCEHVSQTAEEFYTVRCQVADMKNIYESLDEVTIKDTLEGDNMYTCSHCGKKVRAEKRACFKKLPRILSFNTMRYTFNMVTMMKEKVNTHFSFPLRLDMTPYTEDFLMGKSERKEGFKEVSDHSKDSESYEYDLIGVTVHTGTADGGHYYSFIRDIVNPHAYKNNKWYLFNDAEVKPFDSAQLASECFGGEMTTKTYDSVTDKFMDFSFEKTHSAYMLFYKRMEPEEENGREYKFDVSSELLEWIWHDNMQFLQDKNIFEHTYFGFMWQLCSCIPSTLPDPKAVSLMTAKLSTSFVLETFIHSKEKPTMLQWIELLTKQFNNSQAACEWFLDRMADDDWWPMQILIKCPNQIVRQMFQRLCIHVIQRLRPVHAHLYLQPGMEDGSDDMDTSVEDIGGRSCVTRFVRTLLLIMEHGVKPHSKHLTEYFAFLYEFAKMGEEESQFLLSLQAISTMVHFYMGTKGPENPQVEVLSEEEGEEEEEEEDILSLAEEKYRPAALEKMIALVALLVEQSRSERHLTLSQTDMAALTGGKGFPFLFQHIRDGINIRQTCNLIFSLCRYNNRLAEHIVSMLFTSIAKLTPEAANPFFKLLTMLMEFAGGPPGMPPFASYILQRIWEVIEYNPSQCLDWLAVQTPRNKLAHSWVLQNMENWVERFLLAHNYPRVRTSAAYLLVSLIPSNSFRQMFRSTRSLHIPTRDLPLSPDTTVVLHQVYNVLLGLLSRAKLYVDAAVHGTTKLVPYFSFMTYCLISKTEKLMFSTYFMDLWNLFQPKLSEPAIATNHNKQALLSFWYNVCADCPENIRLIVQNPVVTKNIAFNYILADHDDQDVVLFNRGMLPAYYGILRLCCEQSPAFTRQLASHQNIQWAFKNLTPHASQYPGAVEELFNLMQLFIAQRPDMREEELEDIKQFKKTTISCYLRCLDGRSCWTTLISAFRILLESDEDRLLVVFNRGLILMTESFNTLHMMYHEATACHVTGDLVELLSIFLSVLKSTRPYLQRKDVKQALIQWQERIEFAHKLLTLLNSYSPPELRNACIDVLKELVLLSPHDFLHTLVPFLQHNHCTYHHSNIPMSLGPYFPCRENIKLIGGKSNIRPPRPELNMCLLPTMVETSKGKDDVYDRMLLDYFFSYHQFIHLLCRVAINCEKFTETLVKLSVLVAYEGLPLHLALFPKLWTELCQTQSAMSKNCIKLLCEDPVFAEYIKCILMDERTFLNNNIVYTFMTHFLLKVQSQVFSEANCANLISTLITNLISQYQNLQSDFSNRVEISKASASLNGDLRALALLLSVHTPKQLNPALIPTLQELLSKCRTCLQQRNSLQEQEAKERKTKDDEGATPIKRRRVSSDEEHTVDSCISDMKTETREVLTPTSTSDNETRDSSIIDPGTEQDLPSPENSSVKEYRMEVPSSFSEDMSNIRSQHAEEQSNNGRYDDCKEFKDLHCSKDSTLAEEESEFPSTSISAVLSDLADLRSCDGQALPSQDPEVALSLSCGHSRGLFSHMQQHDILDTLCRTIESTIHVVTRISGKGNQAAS
In short: (§1)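 Using Biotin-Ahx-Ub-VS at 0.5 µM final for 1 h, DUBs were labelled in HEK293T lysate (495 µg per sample) that had first been treated in triplicate with fragment at 200 µM or vehicle for 3 h. NeutrAvidin enrichment, LysC and trypsin digestion and diaPASEF LC-MS/MS followed. Spectronaut label-free quantities were global-median-normalised. Values are average log2 fragment/vehicle ratios by unpaired t-test, using proteins with ≥2 unique peptides.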

[2] = target: T1, USP36 (UniProt Q9P275)
T1 sequence (whole entry): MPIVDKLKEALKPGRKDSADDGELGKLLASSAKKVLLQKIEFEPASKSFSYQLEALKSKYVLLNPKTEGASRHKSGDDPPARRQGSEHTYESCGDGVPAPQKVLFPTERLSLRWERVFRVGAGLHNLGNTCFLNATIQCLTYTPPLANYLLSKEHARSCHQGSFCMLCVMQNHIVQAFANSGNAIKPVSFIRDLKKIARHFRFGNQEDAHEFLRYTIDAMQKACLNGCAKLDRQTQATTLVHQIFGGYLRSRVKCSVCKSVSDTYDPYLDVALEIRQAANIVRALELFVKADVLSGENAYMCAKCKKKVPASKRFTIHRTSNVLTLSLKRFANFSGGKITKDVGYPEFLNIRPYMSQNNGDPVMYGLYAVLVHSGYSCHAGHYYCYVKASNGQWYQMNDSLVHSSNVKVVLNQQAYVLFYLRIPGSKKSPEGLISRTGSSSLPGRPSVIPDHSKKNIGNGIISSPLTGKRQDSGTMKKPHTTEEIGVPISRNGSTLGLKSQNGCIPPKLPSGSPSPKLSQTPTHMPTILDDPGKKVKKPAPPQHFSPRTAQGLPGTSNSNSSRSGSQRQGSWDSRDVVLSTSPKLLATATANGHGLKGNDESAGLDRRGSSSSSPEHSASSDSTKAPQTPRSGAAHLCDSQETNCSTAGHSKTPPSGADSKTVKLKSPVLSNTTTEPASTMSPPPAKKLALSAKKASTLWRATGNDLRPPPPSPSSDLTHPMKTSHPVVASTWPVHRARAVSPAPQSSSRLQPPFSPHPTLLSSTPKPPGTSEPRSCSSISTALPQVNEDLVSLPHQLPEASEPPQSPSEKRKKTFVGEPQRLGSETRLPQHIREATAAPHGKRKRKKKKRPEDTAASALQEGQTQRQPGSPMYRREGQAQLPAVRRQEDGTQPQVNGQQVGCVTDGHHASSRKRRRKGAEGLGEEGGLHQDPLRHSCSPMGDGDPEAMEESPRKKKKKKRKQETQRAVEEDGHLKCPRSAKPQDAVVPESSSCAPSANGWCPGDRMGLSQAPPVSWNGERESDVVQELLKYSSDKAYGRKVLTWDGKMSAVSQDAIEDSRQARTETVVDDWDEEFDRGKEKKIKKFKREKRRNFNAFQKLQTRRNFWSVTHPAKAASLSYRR
In short: as §1

[3] = target: T2, USP38 (UniProt Q8NB14)
T2 sequence (whole entry): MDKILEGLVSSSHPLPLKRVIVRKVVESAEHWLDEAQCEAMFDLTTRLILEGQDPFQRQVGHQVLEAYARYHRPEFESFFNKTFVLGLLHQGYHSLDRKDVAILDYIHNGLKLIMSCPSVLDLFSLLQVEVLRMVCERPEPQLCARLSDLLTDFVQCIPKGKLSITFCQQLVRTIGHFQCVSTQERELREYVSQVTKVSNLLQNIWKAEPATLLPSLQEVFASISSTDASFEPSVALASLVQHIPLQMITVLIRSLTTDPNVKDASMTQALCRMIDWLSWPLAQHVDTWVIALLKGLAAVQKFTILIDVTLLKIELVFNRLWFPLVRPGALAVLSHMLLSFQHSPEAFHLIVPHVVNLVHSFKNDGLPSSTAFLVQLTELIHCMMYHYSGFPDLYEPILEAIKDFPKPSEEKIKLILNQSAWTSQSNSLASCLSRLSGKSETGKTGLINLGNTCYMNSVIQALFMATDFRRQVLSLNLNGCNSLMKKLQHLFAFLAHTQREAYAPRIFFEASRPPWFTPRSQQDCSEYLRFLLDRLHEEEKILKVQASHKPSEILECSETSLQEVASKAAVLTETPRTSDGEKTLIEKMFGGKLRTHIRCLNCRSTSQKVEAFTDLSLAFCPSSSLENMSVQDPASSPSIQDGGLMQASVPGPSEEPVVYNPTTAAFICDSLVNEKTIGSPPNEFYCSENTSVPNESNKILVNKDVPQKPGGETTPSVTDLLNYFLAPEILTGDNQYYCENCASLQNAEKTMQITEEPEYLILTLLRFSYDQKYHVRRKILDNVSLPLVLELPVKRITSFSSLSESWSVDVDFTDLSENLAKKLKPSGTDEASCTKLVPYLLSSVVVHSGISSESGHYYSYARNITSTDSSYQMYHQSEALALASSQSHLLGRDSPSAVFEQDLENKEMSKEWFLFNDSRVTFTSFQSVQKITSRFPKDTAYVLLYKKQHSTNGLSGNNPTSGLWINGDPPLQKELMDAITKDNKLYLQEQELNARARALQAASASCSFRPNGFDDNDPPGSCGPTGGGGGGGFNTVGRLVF
In short: as §1

[4] = target: T3, USP39 (UniProt Q53GS9)
T3 sequence (whole entry): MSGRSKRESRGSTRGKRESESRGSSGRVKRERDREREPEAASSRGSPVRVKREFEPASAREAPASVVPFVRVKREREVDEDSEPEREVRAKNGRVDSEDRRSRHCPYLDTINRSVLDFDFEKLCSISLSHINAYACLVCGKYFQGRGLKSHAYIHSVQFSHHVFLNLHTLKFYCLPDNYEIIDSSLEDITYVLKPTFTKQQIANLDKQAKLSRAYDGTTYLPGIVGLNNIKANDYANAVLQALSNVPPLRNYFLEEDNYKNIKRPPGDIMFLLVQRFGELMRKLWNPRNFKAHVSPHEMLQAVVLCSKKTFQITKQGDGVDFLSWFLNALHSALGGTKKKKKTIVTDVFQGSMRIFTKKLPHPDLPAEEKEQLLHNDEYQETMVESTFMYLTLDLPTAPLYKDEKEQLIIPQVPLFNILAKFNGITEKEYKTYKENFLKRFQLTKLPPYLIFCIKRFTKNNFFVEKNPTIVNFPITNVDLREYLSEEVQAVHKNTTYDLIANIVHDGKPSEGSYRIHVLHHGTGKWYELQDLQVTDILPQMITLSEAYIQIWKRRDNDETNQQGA
In short: as §1

[5] = target: T4, USP4 (UniProt Q13107)
T4 sequence (whole entry): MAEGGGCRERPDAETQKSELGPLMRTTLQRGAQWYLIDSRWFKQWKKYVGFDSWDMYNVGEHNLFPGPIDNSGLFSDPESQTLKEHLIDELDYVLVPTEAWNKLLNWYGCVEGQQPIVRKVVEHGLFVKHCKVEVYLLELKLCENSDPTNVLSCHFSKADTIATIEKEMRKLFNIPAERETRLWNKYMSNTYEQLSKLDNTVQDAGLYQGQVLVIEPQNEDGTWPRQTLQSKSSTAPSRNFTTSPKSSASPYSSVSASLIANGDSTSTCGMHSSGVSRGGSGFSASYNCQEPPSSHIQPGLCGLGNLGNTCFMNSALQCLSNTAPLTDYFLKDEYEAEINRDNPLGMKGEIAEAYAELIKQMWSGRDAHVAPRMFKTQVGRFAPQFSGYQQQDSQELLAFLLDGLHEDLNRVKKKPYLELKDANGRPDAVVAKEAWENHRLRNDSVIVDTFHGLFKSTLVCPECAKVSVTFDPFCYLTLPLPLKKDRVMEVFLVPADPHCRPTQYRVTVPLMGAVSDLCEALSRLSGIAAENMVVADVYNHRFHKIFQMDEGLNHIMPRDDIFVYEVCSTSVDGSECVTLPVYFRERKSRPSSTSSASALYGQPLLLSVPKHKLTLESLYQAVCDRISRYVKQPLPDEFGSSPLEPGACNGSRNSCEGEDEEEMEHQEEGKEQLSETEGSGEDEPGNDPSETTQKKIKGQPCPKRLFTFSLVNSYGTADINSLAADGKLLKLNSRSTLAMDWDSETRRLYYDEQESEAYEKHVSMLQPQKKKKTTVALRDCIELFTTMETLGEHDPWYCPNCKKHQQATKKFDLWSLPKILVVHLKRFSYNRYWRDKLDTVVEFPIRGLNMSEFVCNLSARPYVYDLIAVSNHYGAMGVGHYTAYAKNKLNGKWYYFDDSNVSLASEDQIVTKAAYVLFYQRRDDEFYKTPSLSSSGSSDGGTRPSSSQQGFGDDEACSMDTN
In short: as §1

Measured: log2 ratio of Biotin-Ahx-Ub-VS probe labelling

COc1ccc(-c2csc(NC(=O)CCl)n2)cc1
inactive: [1] -0.405 | [2] -0.137 | [3] -0.188 | [4] 0.0959 | [5] -0.299
